Hit rate of the full screen: of about 220,000 compounds, about 830 (0.38%) were called active.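 How the source made its calls: active means compound inhibiting the enzyme by more than half at any dose during confirmatory dose-response retesting; inconclusive means strong single-dose inhibitors picked by rank but not retested; inactive means the rest.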 A selection follows. Potency and affinity values are given separately.
molecular target: Leucine aminopeptidase (Plasmodium falciparum (isolate 3D7)) (UniProt Q8IL11); experiment: P. falciparum M17LAP inhibitors, primary screen, biochemical, fluorogenic H-Leu-NHMec substrate, 1536-well (AID 1619); conditions: recombinant M17LAP, H-Leu-NHMec fluorogenic kinetic assay; at 30 µM; active compounds read high;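 further: plate controls were full reaction with DMSO carrier for no effect and no enzyme background for full effect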
Sequence (Q8IL11 whole entry, looked up): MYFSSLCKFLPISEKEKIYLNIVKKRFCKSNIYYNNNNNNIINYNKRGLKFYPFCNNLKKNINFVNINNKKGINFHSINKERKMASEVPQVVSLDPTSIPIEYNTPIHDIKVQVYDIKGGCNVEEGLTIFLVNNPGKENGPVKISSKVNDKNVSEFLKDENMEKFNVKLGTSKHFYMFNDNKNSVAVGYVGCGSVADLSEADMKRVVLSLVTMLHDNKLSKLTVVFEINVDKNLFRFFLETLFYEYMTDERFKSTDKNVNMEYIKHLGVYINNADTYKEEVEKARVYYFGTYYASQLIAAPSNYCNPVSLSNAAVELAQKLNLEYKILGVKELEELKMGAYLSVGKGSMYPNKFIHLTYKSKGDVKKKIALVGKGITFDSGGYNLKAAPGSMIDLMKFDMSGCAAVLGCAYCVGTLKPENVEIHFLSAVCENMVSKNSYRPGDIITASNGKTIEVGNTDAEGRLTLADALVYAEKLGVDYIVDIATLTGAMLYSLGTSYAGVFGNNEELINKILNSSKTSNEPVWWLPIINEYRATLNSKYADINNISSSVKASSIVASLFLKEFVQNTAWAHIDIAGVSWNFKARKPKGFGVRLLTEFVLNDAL

inhibition, inactive:
O=C1CC(CC(=O)N/N=C/c2ccccc2[N+](=O)[O-])=NN1 56.8%
CC1=NNC(=O)C1CCC(=O)N/N=C/c1ccc(C)cc1 (stereo not drawn) 5.32%
CC1=NNC(=O)C1CCC(=O)N/N=C/c1ccccc1 (stereo not drawn) -4.86%
CCCCCC(=O)N/N=C/c1ccccc1[N+](=O)[O-] 36.9%
CC1=NNC(=O)C1CCC(=O)N/N=C/c1c(Cl)cccc1Cl (stereo not drawn) -1.12%
CC1=NNC(=O)C1CC(=O)N/N=C/c1sccc1C (stereo not drawn) 9.78%
CC1=NNC(=O)C1CCC(=O)N/N=C/c1ccc(Cl)cc1Cl (stereo not drawn) 11.1%
O=C(Cc1c(F)cccc1Cl)Nc1cc(S(=O)(=O)N2CCCCC2)ccc1N1CCOCC1 10.3%
COc1cccc(Nc2cc(C)nc3nc(C)nn23)c1 1.55%
Cc1cc(C)c(NC(=O)CCCOC(=O)C2=COCCO2)c(C)c1 12.3%
O=C(NCc1ccco1)C(c1ccccc1)N(Cc1cccnc1)C(=O)Cn1nnc2ccccc21 (stereo not drawn) 2.12%
CCOC(=O)N1CCC(NC(=O)c2cc(S(=O)(=O)N3CCOCC3)ccc2F)CC1 -2.28%
O=C(Nc1ccc(F)c(F)c1)c1cnc(-c2ccccc2)nc1-c1ccccc1 6.48%
COc1ccccc1NC(=S)NCCc1c[nH]c2ccccc12 1.87%
CC1(C)CC2CC(C)(CN2Cc2c(O)ccc3ccccc23)C1 (stereo not drawn) -1.68%
O=C(CCC(=O)N/N=C/c1ccco1)N/N=C/c1ccco1 6.28%
CC1C(=O)NN=C1C(=O)N/N=C/c1ccco1 (stereo not drawn) 5.8%
COc1ccc2cc(C)c3nnc(SCC(=O)Nc4cc(OC)c(OC)cc4C(=O)O)n3c2c1 3.81%
CCOC(=O)CC(=O)CSc1nc2ccc(OC)cc2cc1C -7.77%
COc1ccc(OC)c(NC(=O)CSc2nc3ccccc3cc2Cc2ccccc2)c1 -12.8%
CCc1cc2cc(OC)ccc2nc1SCC(=O)NNC(=O)c1ccco1 -4.39%
CC(C)CN(CC(C)C)S(=O)(=O)N1CCC(C(=O)NCc2ccc3c(c2)OCO3)CC1 -3.17%
CC(C)S(=O)(=O)C1=NSC2=NC(=O)/C(=C\c3ccc(-c4cccc(C(=O)O)c4)o3)C(=N)N21 46.5%
Cc1ccc(-n2cccc2/C=C2/C(=N)N3C(=NC2=O)SN=C3S(C)(=O)=O)cc1 26.3%
CS(=O)(=O)C1=NSC2=NC(=O)/C(=C\c3ccc(-c4ccccc4)o3)C(=N)N21 55.5%
N=C1/C(=C\c2ccc(-c3ccc(C(=O)O)cc3)o2)C(=O)N=C2SC=C(c3ccccc3)N12 23.3%
Cc1ccc(-n2nc(C)c3c2OC(N)=C(C#N)C3c2ccncc2)cc1 (stereo not drawn) 21.6%
Cc1cc(C(=O)NC2CCCCC2)on1 13.6%
O=C(COC(=O)c1cncc(Br)c1)NCc1ccccc1 -0.29%
C/C(=N/O)c1no[n+]([O-])c1/C(C)=N\O 4.25%
COC(=O)CSc1nc2cc(Cl)ccc2c(=O)n1C1CCCC1 -2.31%
Cc1c(N=C(N)/N=C(\N)Nc2ccc(Br)cc2)c(=O)n(-c2ccccc2)n1C -11.5%
CC1CCCCN1S(=O)(=O)c1ccc(N(C(=O)c2cnccn2)C(C(=O)NC2CCCCC2)c2cccs2)cc1 (stereo not drawn) -5%
CC(C)C(=O)c1cc2c(cc1NC(=O)c1cccs1)OCCO2 2.83%
CC(OC(=O)c1cc2c(ccc3ccccc32)oc1=O)c1nc2ccccc2s1 (stereo not drawn) -3.25%
Cc1cc(NCc2ccc3c(c2)OCO3)n2nc(C)nc2n1 -0.05%
COc1cccc(-c2nnn(CC(=O)Nc3ccc(C)cc3C)n2)c1OC -10%
COc1cccc(-c2nnn(CC(=O)NC3CCCC3)n2)c1OC 13.1%
CC(=O)c1cc(CN2CCN(CC=C(C)C)C(CCO)C2)cs1 (stereo not drawn) -1.16%
CC1(C)CC(C#N)(N2CCOCC2)CCO1 (stereo not drawn) -15.2%
COc1cccc2c(SCC(=O)N/N=C/c3ccccc3)cc(C)nc12 2.63%
COc1cccc2c(SCC(=O)N/N=C/c3ccc(O)cc3O)cc(C)nc12 16.9%
Cc1ccc2nc(C(O)C(O)c3nc4ccc(C)cc4[nH]3)[nH]c2c1 (stereo not drawn) 12.8%
COc1ccc(/C=N/NC(=O)c2[nH]c(C)c(C(=O)N/N=C/c3ccc(OC)cc3)c2C)cc1 -5.84%
Cc1[nH]c(C(=O)N/N=C/c2ccc(N(C)C)cc2)c(C)c1C(=O)N/N=C/c1ccc(N(C)C)cc1 -3.97%
O=C(N/N=C/c1cccs1)c1c[nH]c2ccccc12 19.5%
O=C(COc1ccc(C(=O)c2ccccc2)cc1)NCC(=O)Nc1ccccc1Br 0.07%
O=C1/C(=C/c2cccnc2)CCC/C1=C\c1cccnc1 12.8%
Cn1c(-c2ccccc2)n[nH]c1=S -6.39%
N#Cc1cc(-c2ccccc2)nn1-c1ccccc1 -15.3%
O=C(CN1C(=O)CSC1=O)Nc1ccc2c(c1)OCCO2 53.7%
CCOc1ccccc1C(=O)Nc1nncs1 -3.85%
O=C(Nc1nncs1)c1cccnc1Cl 26.3%
O=C(Nc1ccccc1C(=O)Nc1nncs1)c1ccccc1 11.8%
Cc1nnc(NC(=O)c2ccccc2Br)s1 -1.4%
CCCCc1nc2sc3c(c2c(=O)[nH]1)CCC3 -6.58%
COc1ccccc1C1SCCN1S(C)(=O)=O (stereo not drawn) -6.23%
COc1cccc(OCC(=O)O/N=C(\N)c2ccc(OC)c(OC)c2)c1 -15%
COc1ccc2oc(C)c(C(N)=O)c2c1 2.03%
CCOC(=O)CCC(=O)c1c(C)oc2ccc(OC)cc12 9.88%
O=C1NC[C@H](Cc2ccc(O)cc2)N(CCc2cccc3ccccc23)C1=O -2.35%
COc1ccc(NC(=O)CN2C(=O)CSC(C)C2=O)c(OC)c1 (stereo not drawn) 37.7%
CCOc1ccc(NC(=O)CN2C(=O)NC(CCSC)C2=O)cc1 (stereo not drawn) 27.7%
CCOC(=O)c1ccc(NC(=O)CN2C(=O)CSC2=O)cc1 19%
CCOc1ccc(N2C(=O)C3CCCN3C2=O)cc1 (stereo not drawn) -1.37%
CCOC(=O)c1ccc(NC(=O)CN2C(=O)CCC2=O)cc1 -7.84%
COc1ccc(NC(=O)CN2C(=O)CSC2=O)cc1 30.1%
CCOc1ccc(NC(=O)C2CCC(N3C(=O)C4CC=CCC4C3=O)CC2)cc1 (stereo not drawn) 48%
O=C(CN1C(=O)C2CC=CCC2C1=O)Nc1ccc(S(=O)(=O)Nc2ncccn2)cc1 (stereo not drawn) 1.4%
Cc1cccc(OCCSc2nncn2C)c1 -2.41%
O=C1c2ccccc2C(=O)N1CSc1nnc(Nc2ccccc2F)s1 4.65%
CN(C)c1oc(-c2ccccc2Cl)nc1S(=O)(=O)c1ccccc1 0.69%
Cc1cccc(C)c1NC(=S)N/N=C/c1ccccc1C(=O)O 7.19%
COc1cc(/C=C/C(=O)OCC(=O)Nc2ccccc2Cl)cc(OC)c1OC 7.2%
Cc1ccccc1C(=O)NC(CC(C)C)C(=O)OCC(=O)c1c(N)n(C)c(=O)n(C)c1=O (stereo not drawn) -1.49%
CC(C)(C)NC(=O)C(c1ccc(O)cc1)N(C(=O)CCC(=O)Nc1nccs1)c1ccc(F)cc1 (stereo not drawn) 13.2%
O=C(CCCOc1ccccc1)Nc1ccccc1C(F)(F)F -17.7%
O=C1CC(c2ccccc2)=NN1c1nc(-c2ccccc2)cs1 -0.33%
CCOc1ccc(NC(=O)CN2C(=O)CSC2=O)cc1 54.4%
CCOc1ccc(NC(=O)CN2C(=O)C(C)SC(C)C2=O)cc1 (stereo not drawn) 5.98%
CC1SCC(=O)N(CC(=O)Nc2ccc3c(c2)OCCO3)C1=O (stereo not drawn) 2.2%
COc1ccc(NC(=O)CN2C(=O)C(C)SC(C)C2=O)c(OC)c1 (stereo not drawn) 26.5%
CC1SC(C)C(=O)N(CC(=O)Nc2ccc3c(c2)OCO3)C1=O (stereo not drawn) 35.2%
CCC1SC(CC)C(=O)N(CC(=O)NCc2ccc(F)cc2)C1=O (stereo not drawn) 7.04%
O=C(CN1C(=O)CSCC1=O)NCc1ccc(F)cc1 18.6%
CCOC(=O)c1ccc(NC(=O)CN2C(=O)CSC(C)C2=O)cc1 (stereo not drawn) 37%
CCOC(=O)C1(CCSC)NC(c2ccco2)C2C(=O)N(C)C(=O)C21 (stereo not drawn) -0.76%
CC(=O)c1sc(N2CCOCC2)nc1-c1ccccc1 9.61%
OCCC1CN(Cc2nc(-c3ccccc3)cs2)CCN1C1CCCC1 (stereo not drawn) 7.26%
Cc1c(-c2ccccc2)oc2c(C(=O)OCC(=O)Nc3cccc(F)c3)cccc2c1=O 2.04%
CCOC(=O)c1ccc(NC(=O)c2cccc(C)c2[N+](=O)[O-])cc1 0.85%
CCCCN(CC)S(=O)(=O)c1ccc(C(=O)N(CCCN(C)C)c2nc3cc(C)cc(C)c3s2)cc1 -3.97%
CC(=O)Nc1cccc(C(=O)OCc2ccc([N+](=O)[O-])cc2)c1 1.17%
Cc1cccc(Nc2nnc(C)c(=O)n2N)c1 8.38%
O=c1[nH]c2ccc(S(=O)(=O)N3CCCCC3)cc2[nH]c1=O 38.3%
O=c1[nH]c2ccc(S(=O)(=O)N3CCN(c4ccccc4)CC3)cc2[nH]c1=O 40.2%
COCC(=O)NCc1ccc2c(c1)OCO2 -6.02%
COC(=O)NCc1ccc2c(c1)OCO2 2.83%
COc1ccc(OCCCC(=O)Nc2cccc(SC)c2)cc1 1.34%
O=c1cc(O)c2sc3nc(-c4ccccc4)cc(C(F)(F)F)c3c2[nH]1 -7%
Nc1c(C(=O)C2CC2)sc2nc(-c3ccccc3)cc(C(F)(F)F)c12 -0.94%
Cc1cc(C)cc(N(C(=O)c2sc(C)nc2C)C(C(=O)NC(C)(C)C)c2ccncc2)c1 (stereo not drawn) 0.85%
FCCCOc1ccc(/C=N/OCc2ccc(Cl)cc2Cl)cc1 11.5%

— PubChem BioAssay AID1619 (SRMLSC, 2009)
